Assay results from PubChem BioAssay (EPA / NIEHS).
Several values for one entry are separate records, joined by “and”; a condition that tells them apart may be missing. Equal entries are not always repeated. Inconclusive results are not listed. The source holds several records for some structures; these can differ, active in one and inactive in another. Activity calls are given as the source filed them. How the source made its calls: active means hit-call score of the fitted dose curve at least 0.9, where 1 is the maximum; inconclusive means response in the unintended direction; inactive means score below 0.9.

Tests used:
[1] = biological target: Estrogen receptor (Homo sapiens) (UniProt P03372); experiment: OT_ER_ERaERa_1440: Odyssey Thera (OT) 24-hour HEK293T Protein-Complementation Assay for Estrogen Receptor-alpha/-alpha Homodimer (AID 2283349);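 further: hits raise fluorescence above DMSO for agonists and antagonists alike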
Summary of the method: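 Protein-fragment complementation between two human ERα ligand-binding domains (aa 310-547) in stably transfected HEK293T cells was monitored after 24 h treatment, using fluorescence intensity relative to vehicle controls.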

[2] = biological target: Estrogen receptor (Homo sapiens) (UniProt P03372); experiment: OT_ER_ERaERa_0480: Odyssey Thera (OT) 8-hour HEK293T Protein-Complementation Assay for Estrogen Receptor-alpha/-alpha Homodimer (AID 2283351);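 further: rise in fluorescence from reassembled reporter fragments on ERα LBD homodimer in nucleus or whole cell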
Summary of the method: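 Binding reporter in which dimerisation of ERα LBD (aa 310-547) fusions reconstitutes a fluorescent reporter in HEK293T cells. Compounds incubated 8 h; mean fluorescence intensity increase versus DMSO scored.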

[3] = biological target: Estrogen receptor (Homo sapiens) (UniProt P03372); experiment: NVS_NR_hER: NovaScreen (NVS) Nuclear Receptor Binding Assay for human Estrogen Receptor (ER) (AID 2283348)
Summary of the method: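 Scintillation signal from bound radioligand was measured 18 hours after chemical addition to cell-free MCF7 protein extracts, with DMSO as baseline. Activity was scored as signal loss; compounds ran first at 25 uM in duplicate.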

[4] = biological target: T1, Estrogen receptor (Homo sapiens) + Estrogen receptor beta (Homo sapiens) (UniProt P03372+Q92731); experiment: OT_ER_ERaERb_0480: Odyssey Thera (OT) 8-hour HEK293T Protein-Complementation Assay for Estrogen Receptor-alpha/-beta Heterodimer (AID 2283352)
Summary of the method: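 Fluorescence increase from reconstituted reporter fragments, quantified by laser scanning cytometer, reflects ER-alpha/ER-beta heterodimer formation in human HEK293T cells. Exposure 8 h; positive-direction fitting against DMSO vehicle.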

[5] = biological target: T1, Estrogen receptor (Homo sapiens) + Estrogen receptor beta (Homo sapiens); experiment: OT_ER_ERaERb_1440: Odyssey Thera (OT) 24-hour HEK293T Protein-Complementation Assay for Estrogen Receptor-alpha/-beta Homodimer (AID 2283356);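 further: heteromer of ER alpha and ER beta binding domains; hits raise reporter fluorescence and both agonists and antagonists give an increase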
Summary of the method: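 Fragment complementation between ER alpha (310-547) and ER beta (263-489) ligand-binding domains in HEK293T cells; signal read 24 h post-dosing by laser scanning cytometer. Gain of fluorescence relative to DMSO fitted.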

[6] = biological target: Androgen Receptor/SRC-1 Co-activator, AR (gene 367) (UniProt P10275); experiment: OT_AR_ARSRC1_0960: Odyssey Thera (OT) 16-hour HEK293T Protein-Complementation Assay for Androgen Receptor/SRC-1 Co-activator (AID 2283353);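 further: actives raise the signal above DMSO so potency reflects increased AR and SRC-1 complex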
Summary of the method: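 Interaction of AR with SRC-1 was followed by YFP fragment complementation in HEK293T cells after 16 h of dosing. Gain of nuclear-over-cytoplasmic 488 nm fluorescence against DMSO controls defined activity.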

[7] = biological target: Androgen Receptor/SRC-1 Co-activator, AR (gene 367) (UniProt P10275); experiment: OT_AR_ARSRC1_0480: Odyssey Thera (OT) 8-hour HEK293T Protein-Complementation Assay for Androgen Receptor/SRC-1 Co-activator (AID 2283354);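 further: hits raise the complementation signal above DMSO so AC50 marks enhancers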
Summary of the method: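 Measures AR/SRC-1 binding by Venus YFP fragment complementation in HEK293T stable lines at 8 h post-dose. Imaging quantifies the 488nm nucleus/cytoplasm ratio in ≥400 cells; DMSO defines baseline.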

[8] = biological target: Bile acid receptor (Homo sapiens) (UniProt Q96RI1); experiment: NVS_NR_hFXR_Antagonist: NovaScreen (NVS) Nuclear Receptor Binding Assay for human Farnesoid X Receptor Antagonism (FXR) (AID 2283350)
Procedure: (§1) NVS_NR_hFXR_Antagonist is a biochemical, single-readout assay that uses extracted gene-proteins in a cell-free assay. Measurements were taken 1 hour after chemical dosing in a 384-well plate.NVS_NR_hFXR_Antagonist is one of one assay component(s) measured or calculated from the NVS_NR_hFXR_Antagonist assay. It is designed to make measurements of fluorescent resonance energy transfer, a form of binding reporter, as detected with fluorescent resonance energy transfer signals by Time-Resolved Fluorescence Resonance Energy Transfer (TR-FRET) technology.Data from the assay component NVS_NR_hFXR_Antagonist was analyzed into 1 assay endpoint. This assay endpoint, NVS_NR_hFXR_Antagonist, was analyzed in the positive analysis fitting direction relative to DMSO as the negative control and baseline of activity. Using a type of binding reporter, loss-of-signal activity can be used to understand changes in the binding as they relate to the gene NR1H4. Furthermore, this assay endpoint can be referred to as a primary readout, because the performed assay has only produced 1 assay endpoint. To generalize the intended target to other relatable targets, this assay endpoint is annotated to the nuclear receptor intended target family, where the subfamily is non-steroidal. […]

[9] = biological target: Bile acid receptor (Homo sapiens) (UniProt Q96RI1); experiment: NVS_NR_hFXR_Agonist: NovaScreen (NVS) Nuclear Receptor Binding Assay for human Farnesoid X Receptor Agonism (FXR) (AID 2283347)
Procedure: as §1, with “NVS_NR_hFXR_Agonist” for “NVS_NR_hFXR_Antagonist”, “plate.NVS_NR_hFXR_Agonist” for “plate.NVS_NR_hFXR_Antagonist”, “NVS_NR_hFXR_Agonist,” for “NVS_NR_hFXR_Antagonist,”, “gain-of-signal” for “loss-of-signal”

Measured: AC50

Sequence of Estrogen receptor (Homo sapiens) (P03372 whole entry, looked up, the tested form may be a part): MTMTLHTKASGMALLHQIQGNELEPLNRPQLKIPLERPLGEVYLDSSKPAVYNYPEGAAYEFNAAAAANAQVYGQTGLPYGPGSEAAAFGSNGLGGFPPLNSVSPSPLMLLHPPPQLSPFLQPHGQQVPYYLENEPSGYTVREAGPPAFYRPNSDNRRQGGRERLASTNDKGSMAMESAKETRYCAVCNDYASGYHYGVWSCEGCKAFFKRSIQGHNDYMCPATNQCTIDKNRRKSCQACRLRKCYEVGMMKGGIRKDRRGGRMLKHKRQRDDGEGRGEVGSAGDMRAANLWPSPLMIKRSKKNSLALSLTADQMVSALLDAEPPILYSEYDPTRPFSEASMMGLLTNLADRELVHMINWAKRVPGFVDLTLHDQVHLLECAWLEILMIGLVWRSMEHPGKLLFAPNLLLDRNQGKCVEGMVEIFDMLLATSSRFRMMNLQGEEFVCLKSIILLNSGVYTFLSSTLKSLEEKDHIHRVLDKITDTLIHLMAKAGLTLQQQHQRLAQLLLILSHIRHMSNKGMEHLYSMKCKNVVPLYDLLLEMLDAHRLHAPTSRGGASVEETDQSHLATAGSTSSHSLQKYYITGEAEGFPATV
T1 sequence (P03372 whole entry, looked up, the tested form may be a part): as above
T1 sequence (Q92731 whole entry, looked up, the tested form may be a part): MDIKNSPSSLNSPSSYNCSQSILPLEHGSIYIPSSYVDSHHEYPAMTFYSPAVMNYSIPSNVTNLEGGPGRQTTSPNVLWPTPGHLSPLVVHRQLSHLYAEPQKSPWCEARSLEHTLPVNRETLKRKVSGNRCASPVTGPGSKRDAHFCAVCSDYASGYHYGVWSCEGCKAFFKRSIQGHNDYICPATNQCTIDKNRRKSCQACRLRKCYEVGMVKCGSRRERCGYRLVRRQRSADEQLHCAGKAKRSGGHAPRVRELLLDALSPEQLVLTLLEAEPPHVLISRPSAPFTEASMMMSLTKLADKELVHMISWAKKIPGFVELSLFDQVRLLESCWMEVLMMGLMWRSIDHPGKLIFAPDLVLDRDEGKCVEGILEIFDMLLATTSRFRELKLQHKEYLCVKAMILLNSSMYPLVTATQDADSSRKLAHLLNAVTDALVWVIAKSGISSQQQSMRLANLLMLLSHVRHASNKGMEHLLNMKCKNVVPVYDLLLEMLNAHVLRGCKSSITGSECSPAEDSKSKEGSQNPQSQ
Sequence of Androgen Receptor/SRC-1 Co-activator, AR (gene 367) (P10275 whole entry, looked up, the tested form may be a part): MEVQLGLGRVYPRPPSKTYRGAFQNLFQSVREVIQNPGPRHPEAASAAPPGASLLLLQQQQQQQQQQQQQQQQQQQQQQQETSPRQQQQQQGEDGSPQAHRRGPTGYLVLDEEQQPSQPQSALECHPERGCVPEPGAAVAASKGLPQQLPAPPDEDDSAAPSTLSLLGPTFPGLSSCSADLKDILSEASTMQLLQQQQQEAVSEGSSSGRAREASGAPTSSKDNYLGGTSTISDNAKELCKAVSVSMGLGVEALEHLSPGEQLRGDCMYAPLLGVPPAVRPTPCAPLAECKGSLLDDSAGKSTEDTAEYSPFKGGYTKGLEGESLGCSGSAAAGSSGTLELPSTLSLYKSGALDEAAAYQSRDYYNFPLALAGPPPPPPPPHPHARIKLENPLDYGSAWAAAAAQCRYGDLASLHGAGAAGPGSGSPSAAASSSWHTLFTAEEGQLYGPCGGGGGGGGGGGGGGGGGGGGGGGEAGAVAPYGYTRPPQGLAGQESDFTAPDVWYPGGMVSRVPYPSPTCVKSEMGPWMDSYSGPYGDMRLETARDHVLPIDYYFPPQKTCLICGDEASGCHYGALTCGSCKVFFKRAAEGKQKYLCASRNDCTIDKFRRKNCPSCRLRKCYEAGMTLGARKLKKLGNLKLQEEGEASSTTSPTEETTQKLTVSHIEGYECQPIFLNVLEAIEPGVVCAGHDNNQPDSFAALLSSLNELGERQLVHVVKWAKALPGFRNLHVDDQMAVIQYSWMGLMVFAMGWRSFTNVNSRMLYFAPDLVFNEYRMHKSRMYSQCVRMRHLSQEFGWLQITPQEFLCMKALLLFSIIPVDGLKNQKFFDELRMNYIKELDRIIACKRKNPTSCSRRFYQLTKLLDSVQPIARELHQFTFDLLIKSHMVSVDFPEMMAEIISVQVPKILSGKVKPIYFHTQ
Sequence of Bile acid receptor (Homo sapiens) (Q96RI1 whole entry, looked up): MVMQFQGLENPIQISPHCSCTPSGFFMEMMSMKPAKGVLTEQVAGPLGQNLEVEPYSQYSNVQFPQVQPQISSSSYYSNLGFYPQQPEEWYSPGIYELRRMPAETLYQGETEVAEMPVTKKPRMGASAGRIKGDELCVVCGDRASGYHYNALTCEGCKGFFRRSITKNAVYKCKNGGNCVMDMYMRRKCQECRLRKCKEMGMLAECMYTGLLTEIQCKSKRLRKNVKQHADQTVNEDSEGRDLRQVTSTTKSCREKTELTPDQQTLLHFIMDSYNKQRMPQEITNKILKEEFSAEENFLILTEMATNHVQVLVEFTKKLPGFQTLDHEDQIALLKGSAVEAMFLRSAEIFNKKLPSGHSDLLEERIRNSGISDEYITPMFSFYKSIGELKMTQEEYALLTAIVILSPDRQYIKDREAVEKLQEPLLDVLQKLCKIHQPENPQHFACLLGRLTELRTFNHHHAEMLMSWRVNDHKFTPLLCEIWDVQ

CCCCOCC1CO1 (stereo unspecified)
inactive: [1] | [2]

CCOC(=O)c1ccccc1C(=O)OCC
inactive: [1]

CC(Cl)(Cl)C(=O)O
inactive: [3] | [1] | [2] | [4] | [5]

c1ccc2c(c1)sc1ccccc12
inactive: [1] | [2]

ClC(Cl)(Cl)c1ccccc1
inactive: [3] | [1] | [2] | [4] | [5]

CCOP(=S)(OCC)SCn1nnc2ccccc2c1=O
inactive: [3]

CCCCCCCc1ccc(O)cc1
active: [3] 18.8 µM | [1] 24.5 µM and 23.2 µM | [2] 26.1 µM and 23.4 µM and 23.6 µM | [4] 12.7 µM and 12.5 µM | [6] 72 µM and 72.7 µM and 73.8 µM | [7] 74.4 µM and 73.3 µM | [5] 15.3 µM and 11.3 µM
inactive: [3] | [1] | [2] | [4] | [6] | [7] | [5]

[N-]=[N+]=[N-]
inactive: [3] | [1] | [2] | [6]

CO/N=C(/C(=O)OC)c1ccccc1COc1ccccc1C
active: [1] 76.4 µM | [2] 50 µM
inactive: [3] | [6] | [7]

O=[N+]([O-])c1ccc(Cl)c(Cl)c1
inactive: [1] | [2]

Nc1ccc(Cl)cc1
inactive: [1] | [2]

CCCCN(CCCC)N=O
inactive: [1] | [8] | [4] | [5]

ClC1=C(Cl)C2(Cl)C3C(Cl)C(Cl)CC3C1(Cl)C2(Cl)Cl (stereo unspecified)
active: [6] 38.1 µM | [7] 48.4 µM
inactive: [9] | [3] | [1] | [5]

ClC(Cl)c1ccccc1
inactive: [1] | [2]

CCCCc1ccccc1
inactive: [1] | [8] | [2] | [4] | [5]

O=P1(N(CCCl)CCCl)NCCCO1 (stereo unspecified)
inactive: [3] | [1] | [2] | [4] | [5]
active: [3] 15.7 µM
